Assay outcomes (PubChem)
An excerpt weighted towards active compounds, which were near 3.2% of everything screened.
dFosB act – mouse delta FosB homodimer activation; P13346; purified delta FosB, TAMRA-CDK5 oligo fluorescence polarization; percent of positive-control signal above neutral wells; activation, % at 25 µM; 340,000 tested, 0.99% active;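 active = mean activation above about 17%, with every replicate also reaching it, limit read from the data, passing the limit was not always enough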
Dyrk1A ADPGlo – Dyrk1A (rat) kinase inhibition; Q63470; ADP-Glo luminescence, NFATc1 peptide; inhibition, % at 12.5 µM; 310,000 tested, 0.43% active; in the data active = inhibition above about 50%
Rtt109 Vps75 – blocks Candida albicans Rtt109/Vps75 acetyltransferase activity. AID 540336. inhibition, % at 34.9 µM. purified Rtt109/Vps75, ThioGlo CoA-SH fluorescence, 4 h. 330,000 tested, 0.16% active;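 active = inhibition of at least 50% in every replicate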
Target sequence (Q5AAJ8 whole entry, looked up): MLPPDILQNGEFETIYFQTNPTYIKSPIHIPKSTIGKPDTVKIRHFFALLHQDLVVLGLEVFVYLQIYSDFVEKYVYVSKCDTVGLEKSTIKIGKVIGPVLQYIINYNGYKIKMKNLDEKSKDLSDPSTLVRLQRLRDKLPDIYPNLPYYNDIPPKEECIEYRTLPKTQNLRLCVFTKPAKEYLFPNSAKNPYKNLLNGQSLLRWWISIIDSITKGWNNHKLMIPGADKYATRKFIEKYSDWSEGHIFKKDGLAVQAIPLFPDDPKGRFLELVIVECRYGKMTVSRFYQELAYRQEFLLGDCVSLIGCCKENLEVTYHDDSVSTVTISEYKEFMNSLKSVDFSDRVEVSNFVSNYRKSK
esBAF inh – SWI/SNF esBAF complex inhibition. mouse ES cells, Bmi1-luciferase knock-in reporter, 24 h; 100% = twice the neutral-well signal. reporter increase, % at 12.5 µM. 350,000 tested, 2% active. AID 602393; in the data active = activation above about 40%;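 note: a rise in the Bmi1 reporter signal indicates esBAF inhibition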
SMARCA2 activ – increases SMARCA2 function in MMTV reporter cells | MG213 cells, MMTV-luciferase reporter, dexamethasone, overnight | activation, % at 9.1 µM | 370,000 tested, 1% active | AID 652017; in the data active = activation above about 7.8%
CDK5 p35 inh – CDK5/p35 (human) kinase inhibition | Recombinant CDK5/p35, ADP-Glo luminescence, 60 min | inhibition, % at 10 µM | 330,000 tested, 0.01% active | Q00535+Q15078;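 active = highest replicate inhibition of at least 50% and at least 75% of replicates reaching 50%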
SMARCA2 act conf – SMARCA2 activation, confirmation screen; MG213 cells, MMTV-luciferase with dexamethasone, luminescence, overnight; MG213 cells expressing E1A, Rb sequestered; DMSO wells 0%, reference activator 100%; AID 652260; activation, % at 9.1 µM; 3,500 tested, 30% active; shares compounds with SMARCA2 activ;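 active = activation above its plate's cutoff, the mean activation of tested wells plus 3 SD, cut at about 7.9% in these data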
GAL4-VP16 Luc – activates GAL4-VP16 luciferase, flagging SMARCA2 activator hits | shares compounds with SMARCA2 activ | HEK293 GAL4-VP16 pG5luc reporter, luciferase luminescence; scaled: DMSO wells 0%, SAHA wells 100% | activation, % at 9.1 µM | 3,500 tested, 41% active;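 active = activation above the solvent-only control well mean plus 3 SD, averaged across control plates, cut at about 5.2% in these data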
Numbers stand for hits; ! = a repeat was not active.

Results for O=C(O)[C@@H]1[C@@H](CO)[C@@H]2Cn3c(ccc(C4=CCCCC4)c3=O)[C@H]1N2C(=O)Cc1ccccn1 ?
esBAF inh: inactive

What do the screens show for `NC(N)=Nc1ccc2[nH]c3c(c2c1)C[C@@]1(O)[C@H]2Cc4ccc(O)c5c4[C@@]1(CCN2CC1CC1)[C@H]3O5`?
dFosB act: 41; Dyrk1A ADPGlo: inactive; Rtt109 Vps75: inactive; esBAF inh: inactive; CDK5 p35 inh: inactive

How did CN(C)c1ccc(/C=C/c2cc[n+](C)c3ccccc23)cc1 do in these assays?
dFosB act: 93; Dyrk1A ADPGlo: inactive; Rtt109 Vps75: 181!; esBAF inh: inactive; SMARCA2 activ: inactive; CDK5 p35 inh: inactive

Results for CC=Cc1ccc2n(c1=O)C[C@H]1[C@H](CO)[C@@H](C(=O)OC)[C@@H]2N1C(=O)CC (mixture of isomers) ?
esBAF inh: inactive

Results for COc1ccc(C(C)=O)cc1CC(C(=O)c1ccc(C)cc1)N(C)C (stereo not given) ?
dFosB act: inactive; Dyrk1A ADPGlo: inactive; Rtt109 Vps75: inactive; SMARCA2 activ: inactive; CDK5 p35 inh: inactive

How did CCC(=Nc1ccccc1N)c1c(O)[nH]c(=O)[nH]c1=O do in these assays?
dFosB act: inactive; Dyrk1A ADPGlo: inactive; Rtt109 Vps75: inactive; esBAF inh: 51; SMARCA2 activ: inactive; CDK5 p35 inh: inactive

How did O=C(C1CCN(c2nc3ccc(Br)cc3s2)CC1)N1CCC2(CC1)OCCO2 do in these assays?
dFosB act: inactive; Dyrk1A ADPGlo: inactive; Rtt109 Vps75: inactive; esBAF inh: 64; SMARCA2 activ: inactive; CDK5 p35 inh: inactive
